Source: PubChem BioAssay AID606 (Columbia University Molecular Screening Center, 2007)
Screen size: about 52,000 compounds; fewer than 10 were called active.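 The calls were made as follows: active = IC50 under 40 µM in the dose-response test; inactive = IC50 of 40 µM or more, or never dose-tested.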 The list is a sample of the results.

Target: Tyrosine-protein phosphatase non-receptor type 22 (Homo sapiens) (UniProt Q9Y2R2)
Test: inhibition of human PTPN22 tyrosine phosphatase – biochemical, DiFMUP fluorescence, recombinant catalytic domain, 10 µM, primary screen (AID 606)
Details: recombinant LYP catalytic domain, at 10 µM, active compounds read high

Sequence of Tyrosine-protein phosphatase non-receptor type 22 (Homo sapiens) (Q9Y2R2 whole entry, looked up, the tested form may be a part): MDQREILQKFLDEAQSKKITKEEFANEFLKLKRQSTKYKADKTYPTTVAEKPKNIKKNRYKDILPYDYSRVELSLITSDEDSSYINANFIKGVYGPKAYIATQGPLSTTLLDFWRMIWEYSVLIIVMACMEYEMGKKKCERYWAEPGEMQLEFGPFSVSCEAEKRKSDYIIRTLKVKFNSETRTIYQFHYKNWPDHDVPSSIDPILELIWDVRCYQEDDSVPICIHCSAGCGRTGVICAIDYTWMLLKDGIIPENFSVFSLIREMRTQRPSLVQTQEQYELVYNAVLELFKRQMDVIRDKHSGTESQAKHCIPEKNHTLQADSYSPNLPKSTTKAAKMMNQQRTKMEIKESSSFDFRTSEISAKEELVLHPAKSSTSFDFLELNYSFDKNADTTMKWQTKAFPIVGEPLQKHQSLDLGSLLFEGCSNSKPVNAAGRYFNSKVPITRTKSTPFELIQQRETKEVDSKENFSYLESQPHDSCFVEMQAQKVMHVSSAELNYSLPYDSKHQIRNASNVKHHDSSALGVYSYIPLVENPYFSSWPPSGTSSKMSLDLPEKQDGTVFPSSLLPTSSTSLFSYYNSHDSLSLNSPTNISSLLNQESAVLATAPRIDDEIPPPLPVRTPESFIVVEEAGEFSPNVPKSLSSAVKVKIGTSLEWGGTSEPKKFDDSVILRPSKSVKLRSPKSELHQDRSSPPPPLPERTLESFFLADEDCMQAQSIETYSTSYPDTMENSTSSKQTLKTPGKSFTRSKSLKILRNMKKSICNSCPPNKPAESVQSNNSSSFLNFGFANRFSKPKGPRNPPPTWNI

inhibition, inactive:
COc1ccccc1-n1c(CNc2c(C)cccc2C)nnc1SCC(=O)N1CCOCC1 19.1%, Cc1ccc(-n2c(N)c(C(=O)N3CCOCC3)sc2=S)cc1 15.3%, O=C1CC(c2ccc3c(c2)OCO3)Sc2nc3ccccc3n21 (stereo unspecified) 11.4%, CCCCN(CCCC)Cc1ccc(N)cc1 3.2%, COc1ccccc1OCc1nc(C#N)c(N2CCC(C(N)=O)CC2)o1 6.04%, COc1nc(Nc2ccc(-c3nc4ccccc4o3)cc2)nc(N2CCOCC2)n1 9.06%, O=C(C1CCN(S(=O)(=O)c2cccc3cccnc23)CC1)N1CCc2ccccc21 2.25%, CCCCn1c(SCC(=O)N2CCCCC2)nc2cc(S(N)(=O)=O)ccc21 17.2%, C=CCNc1nc(NCCN2CCOCC2)nc(OC)n1 7.44%, COC(=O)c1c(NC(=O)CC2SCC(C(=O)OC)NC2=O)sc2c1CCCC2 (stereo unspecified) -6.67%, Cc1onc(-c2ccccc2)c1C(=O)Nc1nc(-c2ccc(F)c(F)c2)cs1 13.4%, CN(C)S(=O)(=O)N1CCN(CC(O)COc2ccc(C(=O)c3ccccc3)cc2)CC1 (stereo unspecified) 10.5%, CCOC(=O)N1CCN(Cc2nc3c(c(=O)n(C)c(=O)n3C)n2Cc2cccc3ccccc23)CC1 7.1%, Nc1c(S(=O)(=O)c2cccs2)c2nc3ccccc3nc2n1/N=C/c1cccc(O)c1 13.6%, O=C(NCc1ccco1)C1CCCN(S(=O)(=O)c2ccc(-n3cnnn3)cc2)C1 (stereo unspecified) 12%, CC(=O)OCP(C)(=O)COC(C)=O 5.43%, CCN(CC)CCOC(=O)c1ccc(N=CC2=C(O)CC(C)(C)CC2=O)cc1 4.23%, Cc1c(N2C(=O)C(C)SC23C(=O)Nc2ccccc23)c(=O)n(-c2ccccc2)n1C (stereo unspecified) 4.85%, COc1ccc(C)cc1NC(=O)C1CCCN1S(=O)(=O)c1ccc2c(c1)CCC(=O)N2 (stereo unspecified) 12%, CCN(CC)c1ccc(NC(=O)c2ccco2)c(C)c1 15.3%, CCc1ccc2[nH]c(=O)c(CN(CCN(C)C)C(=O)Nc3ccccc3OC)cc2c1 -7.1%, CCOC(=O)C1CCN(C(=O)CN(C)S(=O)(=O)c2cc(C)ccc2OC)CC1 -35.9%, CCC12CC3CC(C1)CC(C(=O)Nc1nn[nH]n1)(C3)C2 11.3%, CCN1C(=O)c2cccc3c(S(=O)(=O)Nc4c(C)n(C)n(-c5ccccc5)c4=O)ccc1c23 -6.68%, COC(=O)C1=C(C)NC(=O)CC1c1cccc(OC)c1OC (stereo unspecified) -0.77%, Cn1c(SCC(=O)Nc2ccc3c(c2)oc2ccccc23)nnc1-c1ccccc1 -0.68%, CCCC(=O)C1=C(c2ccccc2)C(C#N)(C#N)C(C#N)=C1N 12%, Cc1ccc(N(CC(=O)Nc2ccc(S(=O)(=O)N3CCOCC3)cc2)S(C)(=O)=O)cc1C 5.91%, CCOC(=O)CSc1nc2c(c(=O)[nH]c(=O)n2C)n1CCc1ccccc1 12%, CC(=O)NC12CC3CC(C1)CC(C(=O)OCC(=O)Nc1ncc(Cl)c(C)c1Cl)(C3)C2 3.56%, O=C1c2ccccc2S(=O)(=O)N1CC(O)COc1ccc(Cl)cc1 (stereo unspecified) 5.66%, CCCCCC(=O)Nc1ccc(N2CCN(S(C)(=O)=O)CC2)cc1 8.48%, CCn1cc(C(=O)NCc2ccco2)c(=O)c2cc(S(=O)(=O)N3CCC(C)CC3)ccc21 2.74%, COC(=O)CSc1nc2c(c(=O)n(C)c(=O)n2C)n1CCCc1ccccc1 4.4%, CCN1C(=O)c2cccc3c(S(=O)(=O)NCCCN4CCOCC4)ccc1c23 8.51%, Cc1cc(NC(=O)COc2cccc(C)c2C)no1 11.1%, Cn1c(SCC(N)=O)nnc1C1CCN(C(=O)NCc2ccccc2)CC1 11.9%, CCOC(=O)c1ccc(-c2n[nH]c(=O)c3ccccc23)cc1 -0.81%, Cc1ccc2c(c1)N(CC(=O)NCc1cccs1)C(=O)CO2 7.47%, O=C(OCN1C(=O)c2ccccc2C1=O)c1cccs1 8.67%, O=C(NCCCc1ccccc1)C1CCN(c2nnc(-n3cccc3)s2)CC1 1.14%, Cn1c(=O)c2cc(S(=O)(=O)N3CCN(c4cccc(C(F)(F)F)c4)CC3)ccc2n(C)c1=O 3.54%, CCn1c(COc2cccc(C)c2)nnc1SCC(=O)Nc1cccc(C(=O)O)c1 7.81%, O=C(CCS(=O)(=O)Cc1ccccc1)N1CCN(Cc2ccccc2)CC1 -7.91%, Cc1cc(Nc2cccc(Cl)c2)n2ncnc2n1 -9.28%, COc1ccc(C(=O)NC2(C(F)(F)F)N=C3SCCN3C2=O)cc1 (stereo unspecified) 96.1%, CCOC(=O)N1CCC(n2c(=S)[nH]c3cc(OC)c(OC)cc3c2=O)CC1 -14.3%, COc1cc2c(cc1OC)CN(C(=O)Cc1ccc(OC)c(S(=O)(=O)N3CCOCC3)c1)CC2 1.37%, CCOc1cc(C#N)c(NC(=O)c2ccco2)cc1OCC 7.92%, Cn1nc(-c2ccc(C(=O)Nc3cccnc3)cc2)c2ccccc2c1=O 13.4%, Cc1ccnc(NC(=O)Nc2cccc(F)c2)c1 -13.1%, O=c1c2cc(N3CCOCC3)ccc2[nH]c(=S)n1CCCN1CCCCC1 7.14%, COCCn1nnnc1C(c1ccc(OC)cc1OC)N1CCN(c2ccccc2)CC1 (stereo unspecified) 7.1%, COCCN(CCOC)C(=O)c1c[nH]c2ccc(S(=O)(=O)N(C)c3ccc(F)cc3)cc2c1=O -2.71%, C/C=C/c1ccc(OCCCCN2C(=O)NC(C)(C)C2=O)c(OC)c1 0.22%, CCOC(=O)c1cc2c(=O)n3cccc(C)c3nc2n(Cc2ccco2)c1=NC(=O)c1cccnc1 12.3%, CCC(C)NC(=O)CN(c1ccc(OC)cc1)S(=O)(=O)c1ccc(NC(C)=O)cc1 (stereo unspecified) -3.53%, CC1CCCCN1CCNC(=O)Cn1nc(-c2ccccc2)ccc1=O (stereo unspecified) -5.86%, CCOC(=O)N1CCC(NC(=O)CCC(=O)N2CC(C)Oc3ccccc32)CC1 (stereo unspecified) 4.49%, COCCn1cc(C(=O)N2CCCC(C)C2)c2c3ccccc3n(C)c2c1=O (stereo unspecified) 8.11%, CCn1c(SCC(=O)Nc2ccc(C(C)=O)cc2)nc2ccccc21 9.9%, CC(C)C(NC(=O)C1CCCCC1)C(=O)Nc1ccc2c(c1)OCCO2 (stereo unspecified) 5.06%, Cc1cc(C)nc(N2CCN(c3ncnc4c3cnn4Cc3ccc(Cl)cc3Cl)CC2)n1 0.3%, Cc1c(C(=O)N2CCOCC2)oc2ccc(S(=O)(=O)N3CCCCCC3)cc12 1.73%, C=CCn1c(C)nc2c(c1=O)c1nc3ccccc3nc1n2-c1ccc(C)cc1 20.7%, Cc1ccc(C2CC(c3ccccc3C)n3nc(N)nc3N2)cc1 (stereo unspecified) 1.78%, O=C(c1ccccc1)c1coc2ccc(O)c(CN3CCOCC3)c12 4.43%, CCn1c(SCCC#N)nnc1-c1ccncc1 5.61%, COC(=O)C1C(=O)C2=C(CC1C)NC(C)=C(C(=O)OC(C)C)C2c1ccc(OC)c(O)c1 (stereo unspecified) 8.85%, CCOn1c(=O)c(-c2cc3ccccc3o2)[n+]([O-])c2ccccc21 7.2%, N#C/C(=C\c1ccc[nH]1)S(=O)(=O)c1ccccc1 1.07%, Cc1cccc(-c2noc(C3CCCCC3)n2)c1 15.8%, CCOc1ccc(C(=O)NCCCN(CC)CC)cc1 16.6%, CCC1CCCCN1C(=O)Cn1c(=O)oc2ccccc21 (stereo unspecified) -4.33%, Cc1ccc(NC(=O)N(Cc2cc3cc(C)cc(C)c3[nH]c2=O)CC2COCCO2)cc1 (stereo unspecified) 1.86%, CC(C)CN1C(=O)NC(NC(=O)c2cccs2)(C(F)(F)F)C1=O (stereo unspecified) -4.34%, CCOc1ccccc1N(C(=O)Cn1nnnc1-c1ccc(C)o1)C(CC)C(=O)NC(C)(C)C (stereo unspecified) 7.35%, O=C(NCc1ccccc1)N(Cc1nc2ccccc2c(=O)[nH]1)C1CCCC1 12.2%, Fc1ccccc1N1CCN(c2nc3ccccc3n3nnnc23)CC1 0.81%, CN(C(=O)COC(=O)c1nc(-c2ccccc2)n(-c2ccccc2)n1)C1CCS(=O)(=O)C1 (stereo unspecified) 23.8%, C=CCc1cccc(CNc2nc3ccccc3n2CC)c1O 8.31%, O=C(O)CCc1ccc(-c2ccccc2)n1NC(=O)c1ccco1 13.5%, CC1CN(C(=O)c2cc3c(=O)n4ccccc4nc3s2)CC(C)O1 (stereo unspecified) 14.8%, CC(C)CC(=O)NC1(C(F)(F)F)C(=O)Nc2c1c(=O)n(C)c(=O)n2C (stereo unspecified) 1.85%, COc1ccc(C)cc1NC(=O)CN1CCN(c2ccccc2F)CC1 9.06%, Cc1nn2c3c(cnc2c1-c1ccccc1)C(=O)CC(c1ccco1)C3 (stereo unspecified) 3.63%, COc1nc(C)nc2c1sc(=S)n2C -1.82%, Cn1c(=O)c2c(nc(N3CCOCC3)n2Cc2c(F)cccc2Cl)n(C)c1=O 4.34%, COC(=O)COC(=O)c1ccc(-n2nnnc2SC)cc1 10.7%, O=C(CCn1c(=O)oc2ccccc21)N1CCN(C(c2ccccc2)c2ccccc2)CC1 5.67%, O=C(Oc1ccc(OC(=O)c2ccncc2)cc1)c1ccncc1 8.57%
